Assay results taken from PubChem BioAssay (Tox21).
Values joined by “and” are separate entries in the source; they are usually repeats but may differ in a detail not shown here. Identical values can stand only once. Inconclusive results are not listed. Entries that show only a call come without a potency. Some structures have more than one record in an assay (separate samples or runs), and their calls can disagree. Active and inactive are the calls of the source. Unless noted, calls come from the whole dose curve; as a rule, active = well fitted curve in the direction sought with a large enough effect in the repeat runs; inconclusive = weak or mixed curves; inactive = no such curve, though single readings can be large; an effect the other way counts as inactive or inconclusive.

Key:
[1] = qHTS assay to identify small molecule agonists of the AP-1 signaling pathway - cell viability counter screen (AID 1159525; calls by dose curve; note: nearly all actives have a fitted effect of over 55% in size)
Summary of the method: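 Each titration point was normalised to DMSO and tetra n-octyl ammonium bromide controls. The read was Cell Titer Glo luminescence after 30 min at RT, following 5 h compound exposure of ME-180 AP-1-bla cells at 37 °C.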

[2] = target: Nuclear receptor subfamily 1 group I member 3 (Homo sapiens) (UniProt Q14994); assay: qHTS assay to identify small molecule antagonists of the constitutive androstane receptor (CAR) signaling pathway (AID 1224838);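 note: HepG2 cells stably expressing hCAR with CYP2B6 luciferase reporter stimulated by CITCO; nearly all actives have a fitted effect of over 40% in size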; note: potency is the fitted concentration of half-maximal effect
Sequence of Nuclear receptor subfamily 1 group I member 3 (Homo sapiens) (Q14994 whole entry, looked up): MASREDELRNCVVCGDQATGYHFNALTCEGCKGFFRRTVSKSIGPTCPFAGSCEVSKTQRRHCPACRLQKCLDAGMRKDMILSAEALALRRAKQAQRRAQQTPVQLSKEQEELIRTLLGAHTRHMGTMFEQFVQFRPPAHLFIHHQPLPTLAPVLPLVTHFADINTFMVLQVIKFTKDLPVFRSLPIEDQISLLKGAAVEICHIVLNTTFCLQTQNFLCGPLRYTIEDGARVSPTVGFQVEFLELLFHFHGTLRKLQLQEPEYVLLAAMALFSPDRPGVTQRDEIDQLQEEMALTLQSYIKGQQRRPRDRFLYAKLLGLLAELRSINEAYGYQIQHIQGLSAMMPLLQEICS
Summary of the method: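 Antagonist mode used CITCO at a final 50 nM to activate CAR in human hepatoma HepG2 cells carrying stable hCAR and a 2.2 kb CYP2B6 promoter-luciferase construct. Compounds were tested at 15 concentrations over 24 h, with luminescence as the end point.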

[3] = qHTS assay to identify small molecule agonists of the estrogen related receptor signaling pathway with the pleiotropic PPARgamma coactivator (PGC) from Tox21 10K library (AID 1224842); note: nearly all actives have a fitted effect of over 15% in size
Summary of the method: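 PGC/ERR reporter cells (NTP line) were seeded 2,000 per well, rested 6 h at 37 C/5% CO2, then pin-dosed with compounds in DMSO for 18 h at 37 C; luciferase read by One-Glo luminescence after 30 min at room temperature.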

[4] = A CellTox Green Cytotoxicity Assay to monitor cytotoxicity in HEK293 cells - 0 hour (AID 1224869); note: nearly all actives have a fitted effect of over 50% in size; note: potency is the fitted concentration of half-maximal effect
Summary of the method: (§1)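 Cells (HEK293, 600/well) and dye reagent are dispensed together. After 5 h at 37 C, 23 nL compound is pinned in. Plates stay at 37 C for 40 h with fluorescence read at 0h, 8h, 16h, 24h, 32h and 40h.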

[5] = qHTS RealTime-Glo MT Cell Viability Assay in HepG2 cells - 40 hour (AID 1224870); note: nearly all actives have a fitted effect of over 50% in size; note: potency is the fitted concentration of half-maximal effect
Summary of the method: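 HepG2 cells mixed with RealTime-Glo MT reagents (NanoLuc plus cell-permeant prosubstrate) were seeded at 600 cells/well, incubated 5 h at 37 C/5% CO2, then pinned with compounds in DMSO; nonlytic luminescence tracked viability during 40 h treatment.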

[6] = A CellTox Green Cytotoxicity Assay to monitor cytotoxicity in HepG2 cells - 16 hour (AID 1224876); note: nearly all actives have a fitted effect of over 45% in size; note: potency is the fitted concentration of half-maximal effect
Summary of the method: (§2)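 Cells and non-lytic dye reagent are dispensed together (600 HepG2 cells/well) and incubated 5 h before DMSO compound transfer. Kinetic fluorescence is then recorded in the same wells during 40 h at 37 C.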

[7] = qHTS RealTime-Glo MT Cell Viability Assay in HepG2 cells - 32 hour (AID 1224877); note: nearly all actives have a fitted effect of over 55% in size; note: potency is the fitted concentration of half-maximal effect
Summary of the method: (§3)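 Luminescence read-out: viable HepG2 cells reduce a prosubstrate to a NanoLuc substrate, giving a signal proportional to live cell number. Reads taken at 0, 8, 16, 24, 32 and 40 h of compound exposure at 37 C.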

[8] = qHTS RealTime-Glo MT Cell Viability Assay in HEK293 cells - 0 hour (AID 1224880); note: top concentration of the series differs between compounds; nearly all actives have a fitted effect of over 45% in size
Summary of the method: (§4)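 Real-time viability in HEK293: signal arises when living cells convert a prosubstrate for NanoLuc in the medium, so luminescence tracks viable cell number. Compound (23 nL, DMSO) added 5 h post-seeding; kinetic reads at 0–40 h, 37 C.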

[9] = A CellTox Green Cytotoxicity Assay to monitor cytotoxicity in HepG2 cells - 8 hour (AID 1224890); note: nearly all actives have a fitted effect of over 45% in size; note: potency is the fitted concentration of half-maximal effect
Summary of the method: as §2

[10] = qHTS assay to identify small molecule antagonists of the estrogen receptor alpha (ER-alpha) signaling pathway using the BG1 cell line in the presence of 0.1 nM 17-beta-estradiol - cell viability counter screen (AID 1259241); note: nearly all actives have a fitted effect of over 40% in size; note: potency is the fitted concentration of half-maximal effect
Summary of the method: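 Cytotoxicity counter-screen: live-cell protease activity measured by fluorescence (30 min reagent step) in the same wells. Cells were VM7Luc4E2 with endogenous ER-alpha and ERE-driven luciferase, treated 22 hr at 37C alongside 0.1 nM 17beta-estradiol final.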

[11] = qHTS assay to identify small molecule HDAC inhibitors - cell viability counter screen (AID 1259365); note: series mostly up to about 92 µM; nearly all actives have a fitted effect of over 50% in size
Summary of the method: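 CellTiter-Glo luminescence (30 min, room temperature) reported viability after a 2 h compound exposure at 37 C. Cells: wild-type HCT-116, 1,500 per well, seeded the night before.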

[12] = qHTS assay to identify small molecule agonists or antagonists of the thyroid stimulating hormone receptor (TSHR) signaling pathway - wild type cell line counter screen (AID 1259384; calls by dose curve)
Summary of the method: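 Wild-type HEK293 cells were plated 18 h at 37 C/5% CO2, pin-dosed with compound plus Ro20-1724 medium, held 30 min at room temperature, then given cAMP-d2 and anti-cAMP-cryptate; fluorescence was read after 1 h. Fifteen concentrations, triplicate.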

[13] = qHTS assay to identify small molecule agonists of the TGF-beta/Smad signaling pathway (AID 1346859; active = well fitted activation curve with a large enough effect in the signal ratio in the repeat runs, not every such curve was filed as active; the % refers to the signal ratio; note: series mostly up to about 77 µM)
Summary of the method: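 Fluorescence (ex 405 nm; em 460 and 530 nm) was read 2 h after LiveBLAzer FRET substrate at RT. The preceding compound treatment of overnight-plated SBE-bla HEK293T cells lasted 5 h at 37 C.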

[14] = target: Cytochrome P450 1A2 (Homo sapiens) (UniProt P05177); assay: Cytochrome P450 Family 1 Subfamily A Member 2 (CYP1A2) small molecule antagonists: luciferase reporter qHTS assay (AID 1671199); note: nearly all actives have a fitted effect of over 50% in size; note: potency is the fitted concentration of half-maximal effect
Sequence of Cytochrome P450 1A2 (Homo sapiens) (P05177 whole entry, looked up): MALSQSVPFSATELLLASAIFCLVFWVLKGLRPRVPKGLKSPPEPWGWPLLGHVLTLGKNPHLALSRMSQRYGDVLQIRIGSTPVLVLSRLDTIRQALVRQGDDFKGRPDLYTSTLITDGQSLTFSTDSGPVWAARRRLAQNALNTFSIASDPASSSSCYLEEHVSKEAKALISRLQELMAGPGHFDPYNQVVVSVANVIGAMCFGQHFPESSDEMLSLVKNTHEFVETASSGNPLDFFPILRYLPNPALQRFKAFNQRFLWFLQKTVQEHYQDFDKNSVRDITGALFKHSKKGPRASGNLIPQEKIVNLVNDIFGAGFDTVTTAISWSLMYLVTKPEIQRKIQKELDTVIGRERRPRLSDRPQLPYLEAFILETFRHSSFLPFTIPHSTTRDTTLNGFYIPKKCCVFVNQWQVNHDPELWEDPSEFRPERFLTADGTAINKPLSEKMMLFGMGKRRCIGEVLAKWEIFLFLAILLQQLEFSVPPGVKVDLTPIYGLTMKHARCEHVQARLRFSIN
Summary of the method: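 Compounds were incubated with CYP1A2 and a luminogenic proluciferin substrate for 10 min at room temperature before the reaction was started with NADPH regeneration solution. After 1 h, detection reagent was added and light output, proportional to CYP activity, was recorded.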

[15] = target: Voltage-gated inwardly rectifying potassium channel KCNH2 (Homo sapiens) (UniProt Q12809); assay: Human Ether-a-go-go-Related Gene (hERG) channel small molecule antagonists: fluorescence cell-based qHTS assay (AID 1671200); note: nearly all actives have a fitted effect of over 50% in size; note: potency is the fitted concentration of half-maximal effect
Sequence of Voltage-gated inwardly rectifying potassium channel KCNH2 (Homo sapiens) (Q12809 whole entry, looked up): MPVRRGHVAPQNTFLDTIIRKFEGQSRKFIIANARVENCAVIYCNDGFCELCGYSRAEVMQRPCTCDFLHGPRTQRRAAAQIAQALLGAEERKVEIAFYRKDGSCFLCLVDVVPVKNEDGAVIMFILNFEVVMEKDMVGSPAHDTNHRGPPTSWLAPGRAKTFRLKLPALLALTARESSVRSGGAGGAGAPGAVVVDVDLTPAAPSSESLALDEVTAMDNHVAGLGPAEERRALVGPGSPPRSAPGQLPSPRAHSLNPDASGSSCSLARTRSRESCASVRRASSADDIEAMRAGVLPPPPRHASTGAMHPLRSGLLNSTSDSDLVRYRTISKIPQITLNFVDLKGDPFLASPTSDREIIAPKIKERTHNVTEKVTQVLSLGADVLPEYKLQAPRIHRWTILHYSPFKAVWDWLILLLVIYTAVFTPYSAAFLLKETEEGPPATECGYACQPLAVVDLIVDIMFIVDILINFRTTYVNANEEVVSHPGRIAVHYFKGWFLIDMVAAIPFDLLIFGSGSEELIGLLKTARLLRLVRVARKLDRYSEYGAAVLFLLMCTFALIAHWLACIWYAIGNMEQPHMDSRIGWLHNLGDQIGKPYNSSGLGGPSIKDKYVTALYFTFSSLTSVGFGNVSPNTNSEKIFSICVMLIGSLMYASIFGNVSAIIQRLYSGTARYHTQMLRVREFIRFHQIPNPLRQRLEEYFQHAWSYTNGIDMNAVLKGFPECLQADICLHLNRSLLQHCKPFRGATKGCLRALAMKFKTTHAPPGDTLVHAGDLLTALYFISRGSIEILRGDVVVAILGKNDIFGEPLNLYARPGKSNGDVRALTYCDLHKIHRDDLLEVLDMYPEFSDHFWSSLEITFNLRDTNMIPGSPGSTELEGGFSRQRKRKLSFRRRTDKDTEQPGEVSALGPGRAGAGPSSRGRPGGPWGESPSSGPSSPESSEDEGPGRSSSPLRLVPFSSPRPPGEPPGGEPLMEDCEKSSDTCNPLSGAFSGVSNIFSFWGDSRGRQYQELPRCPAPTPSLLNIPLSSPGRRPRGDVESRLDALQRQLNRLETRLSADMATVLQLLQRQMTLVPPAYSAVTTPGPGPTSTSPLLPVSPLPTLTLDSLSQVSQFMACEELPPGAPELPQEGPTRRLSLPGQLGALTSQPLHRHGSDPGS
Summary of the method: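 Thallium flux as potassium surrogate: FluxOR II dye loaded 1 h at room temperature into hERG-expressing U2OS cells, then stimulus buffer added after 10 min. Kinetic 480 nm excitation/540 nm emission read, 2 min.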

[16] = A CellTox Green Cytotoxicity Assay to monitor cytotoxicity in HEK293 cells - 40 hour (AID 1224871); note: nearly all actives have a fitted effect of over 45% in size; note: potency is the fitted concentration of half-maximal effect
Summary of the method: as §1

[17] = qHTS RealTime-Glo MT Cell Viability Assay in HEK293 cells - 40 hour (AID 1224874); conditions: RealTime-Glo luminescence; max response: stronger effect = lower value; note: nearly all actives have a fitted effect of over 50% in size; note: potency is the fitted concentration of half-maximal effect
Summary of the method: as §4

[18] = A CellTox Green Cytotoxicity Assay to monitor cytotoxicity in HEK293 cells - 16 hour (AID 1224888); note: nearly all actives have a fitted effect of over 35% in size; note: potency is the fitted concentration of half-maximal effect
Summary of the method: as §1

[19] = qHTS RealTime-Glo MT Cell Viability Assay in HepG2 cells - 0 hour (AID 1224889); note: nearly all actives have a fitted effect of over 50% in size
Summary of the method: as §3

[20] = qHTS assay to identify small molecule antagonists of the sonic hedgehog signaling (Shh) pathway (AID 1259369; calls by dose curve; note: nearly all actives have a fitted effect of over 45% in size; note: potency is the fitted concentration of half-maximal effect)
Summary of the method: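 Cells are plated and held 4hr at 37 C, compounds (DMSO) are pinned in, conditioned medium is added to stimulate the pathway, and after 24hr luciferase reagent is added for 30min before luminescence is read.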

O=C(Nc1ccccc1-c1ccc(Cl)cc1)c1cccnc1Cl
Potency [1]: inactive
Potency [2]: inactive
Potency [3]: inactive
Potency [4]: 46.3 µM (active)
Potency [5]: inactive
Potency [6]: 41.2 µM (active)
Potency [7]: inactive
outcome [8]: inactive
Potency [9]: 41.2 µM (active)
Potency [10]: inactive
outcome [11]: inactive
outcome [12]: inactive
outcome [13]: inactive
Potency [14]: 8.42 µM (active)
Potency [15]: inactive

CCN(CC)C(=O)Cl
Potency [1]: inactive
Potency [2]: inactive
Potency [3]: inactive
Potency [4]: inactive
Potency [5]: inactive
Potency [16]: inactive
max response [17]: 13.5% (inactive)
Potency [6]: inactive
Potency [7]: inactive
outcome [8]: inactive
Potency [18]: inactive
Potency [19]: inactive
Potency [9]: inactive
Potency [10]: inactive
outcome [11]: inactive
Potency [20]: inactive
outcome [12]: inactive
outcome [13]: inactive
Potency [14]: inactive
Potency [15]: inactive

Oc1c(I)cc(I)cc1I
Potency [1]: inactive
Potency [3]: inactive
Potency [4]: inactive
Potency [5]: inactive
Potency [16]: inactive
max response [17]: -25% (inactive)
Potency [6]: inactive
Potency [7]: inactive
outcome [8]: inactive
Potency [18]: inactive
Potency [19]: inactive
Potency [9]: inactive
Potency [10]: inactive
outcome [11]: inactive
outcome [12]: inactive
outcome [13]: inactive
Potency [14]: 39.9 µM (active)
Potency [15]: inactive

Oc1c(Cl)ccc(Cl)c1Cl
Potency [2]: inactive
Potency [3]: inactive

Nc1ccc(Cl)cc1Cl
Potency [3]: inactive

COc1ccccc1[N+](=O)[O-]
Potency [3]: inactive

CN1CSC(=S)N(C)C1
Potency [2]: 3.84 µM (active) and 7.67 µM (active)
Potency [3]: inactive
Potency [4]: inactive
Potency [5]: 12.3 µM (active)
Potency [16]: 6.88 µM (active) and 12.3 µM (active)
Potency [17]: 13.7 µM (active) and 21.8 µM (active)
Potency [6]: inactive
Potency [7]: 15.4 µM (active)
outcome [8]: inactive
Potency [18]: inactive
Potency [19]: inactive
Potency [9]: inactive
Potency [10]: 17.1 µM (active)
outcome [11]: inactive
Potency [20]: 342 nM (active) and 1.08 µM (active)
outcome [12]: inactive
outcome [13]: inactive
Potency [14]: inactive and 39.8 µM (active)
Potency [15]: inactive

O=[N+]([O-])c1cccc(Cl)c1Cl
Potency [3]: inactive

COc1ccc(C(c2ccc(OC)cc2)C(Cl)(Cl)Cl)cc1
Potency [2]: inactive
Potency [3]: inactive
Potency [4]: inactive
Potency [5]: inactive
Potency [16]: inactive
Potency [17]: 52.6 µM (active)
Potency [6]: inactive
outcome [8]: inactive
Potency [18]: inactive
Potency [19]: inactive
Potency [9]: inactive
Potency [10]: inactive
outcome [11]: inactive
Potency [20]: 21.6 µM (active)
outcome [12]: inactive
outcome [13]: inactive
Potency [14]: 25 µM (active)

CCc1cccc(C)c1N
Potency [3]: inactive

Clc1ccccc1-c1ccccc1Cl
Potency [4]: inactive
Potency [5]: inactive
Potency [16]: 31.4 µM (active)
Potency [6]: inactive
Potency [7]: inactive
outcome [8]: inactive
Potency [18]: 35.2 µM (active)
Potency [19]: inactive
Potency [9]: inactive
Potency [10]: inactive
outcome [11]: inactive
Potency [20]: inactive
outcome [13]: inactive
Potency [14]: inactive
Potency [15]: 27.9 µM (active)

CO/C=C(/C(=O)OC)c1ccccc1Oc1cc(Oc2ccccc2C#N)ncn1
Potency [2]: inactive
Potency [3]: inactive
Potency [4]: inactive
Potency [5]: inactive
Potency [16]: 4.9 µM (active)
Potency [17]: 33.8 µM (active)
Potency [6]: inactive
Potency [18]: inactive
Potency [9]: inactive
outcome [11]: inactive
Potency [20]: 0.327 µM (active)
outcome [12]: inactive
Potency [14]: 41.4 µM (active)
Potency [15]: inactive
